# Data reported in the supplement of paper PMC10849652.
# About 7,900 targets were measured; listed, in parts, are those with a hit and a random draw of the rest. About 0.6% of all pairs of compound and target were hits.
# Compound: FC(F)(F)c1ccc(/C=C/c2nc(COc3ccc(CCCCn4ccnn4)cc3)co2)cc1 [mubritinib]
# Assay: log2 fold change, soluble protein after heating vs DMSO (PISA); higher = thermal stabilisation; K562 cells, 10 uM, 30 min; active = over 0.2 and 3.5 SD of the protein, either way, in both replicates (recomputed)
# In short: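 K562 cells at 2×10^6 cells/mL were given 10 μM compound for 30 min. Aliquots then went through 3 min of heating across 48°C-58°C, were pooled, and were extracted in PBS with 0.5% NP-40 at 4°C, and the supernatant after 21,000xg for 90 min was quantified by TMTpro 16plex LC-MS/MS with channel sums equalised. Thermal stability relative to control samples, from duplicates, is given as log2 fold change.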
# UniProt Q9NQ34, sequence (Q9NQ34 whole entry, looked up): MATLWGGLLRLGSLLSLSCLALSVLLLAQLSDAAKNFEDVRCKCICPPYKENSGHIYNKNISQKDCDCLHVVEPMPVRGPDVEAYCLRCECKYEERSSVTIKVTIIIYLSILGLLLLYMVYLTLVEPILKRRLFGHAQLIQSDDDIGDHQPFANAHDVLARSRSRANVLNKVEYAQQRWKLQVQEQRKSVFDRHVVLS
# UniProt O95155, sequence (O95155 whole entry, looked up): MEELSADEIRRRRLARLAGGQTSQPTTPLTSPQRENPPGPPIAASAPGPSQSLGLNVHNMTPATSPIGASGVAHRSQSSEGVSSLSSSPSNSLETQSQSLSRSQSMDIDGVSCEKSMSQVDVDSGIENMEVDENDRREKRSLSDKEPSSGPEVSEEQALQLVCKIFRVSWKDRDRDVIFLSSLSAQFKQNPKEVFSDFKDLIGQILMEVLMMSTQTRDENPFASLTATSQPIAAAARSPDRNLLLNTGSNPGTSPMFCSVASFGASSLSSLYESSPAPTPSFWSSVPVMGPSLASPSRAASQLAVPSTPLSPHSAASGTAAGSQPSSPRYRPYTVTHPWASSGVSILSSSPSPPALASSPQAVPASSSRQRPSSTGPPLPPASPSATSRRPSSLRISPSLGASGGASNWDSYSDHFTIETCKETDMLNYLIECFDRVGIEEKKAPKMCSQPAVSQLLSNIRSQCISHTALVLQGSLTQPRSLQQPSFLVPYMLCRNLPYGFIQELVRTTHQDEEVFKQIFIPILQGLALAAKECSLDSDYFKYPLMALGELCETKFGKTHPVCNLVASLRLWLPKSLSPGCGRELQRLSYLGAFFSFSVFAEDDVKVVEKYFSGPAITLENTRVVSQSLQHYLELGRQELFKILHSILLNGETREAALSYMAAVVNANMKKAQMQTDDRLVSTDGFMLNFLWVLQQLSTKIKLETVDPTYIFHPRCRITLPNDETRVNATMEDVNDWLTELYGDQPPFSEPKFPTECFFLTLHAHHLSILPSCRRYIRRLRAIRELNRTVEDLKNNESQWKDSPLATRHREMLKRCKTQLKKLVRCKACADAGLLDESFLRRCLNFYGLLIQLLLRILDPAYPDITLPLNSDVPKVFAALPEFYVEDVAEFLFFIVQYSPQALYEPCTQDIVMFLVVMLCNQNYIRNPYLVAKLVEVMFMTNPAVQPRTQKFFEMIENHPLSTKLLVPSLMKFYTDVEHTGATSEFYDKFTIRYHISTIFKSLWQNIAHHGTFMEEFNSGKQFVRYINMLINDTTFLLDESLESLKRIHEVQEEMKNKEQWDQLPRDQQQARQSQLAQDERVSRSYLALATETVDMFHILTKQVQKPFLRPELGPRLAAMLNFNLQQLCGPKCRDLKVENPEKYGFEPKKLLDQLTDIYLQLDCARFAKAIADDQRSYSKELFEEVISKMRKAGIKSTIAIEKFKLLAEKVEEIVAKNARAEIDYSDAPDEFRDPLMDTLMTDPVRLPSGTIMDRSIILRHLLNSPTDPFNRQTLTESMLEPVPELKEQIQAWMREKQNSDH
# UniProt Q9UK41, sequence (Q9UK41 whole entry, looked up): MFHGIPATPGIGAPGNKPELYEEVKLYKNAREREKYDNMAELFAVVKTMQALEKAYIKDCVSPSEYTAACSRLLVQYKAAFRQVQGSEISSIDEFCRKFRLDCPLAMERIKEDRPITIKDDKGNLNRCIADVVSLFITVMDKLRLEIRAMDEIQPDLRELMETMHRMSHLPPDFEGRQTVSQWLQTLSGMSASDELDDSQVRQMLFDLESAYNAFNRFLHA
# UniProt Q86SZ2, sequence (Q86SZ2 whole entry, looked up): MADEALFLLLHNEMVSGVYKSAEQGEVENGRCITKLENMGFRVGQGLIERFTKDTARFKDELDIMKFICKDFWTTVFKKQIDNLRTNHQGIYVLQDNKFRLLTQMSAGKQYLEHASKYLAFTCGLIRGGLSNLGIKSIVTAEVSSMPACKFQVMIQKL
# UniProt Q7Z7E8, sequence (Q7Z7E8 whole entry, looked up): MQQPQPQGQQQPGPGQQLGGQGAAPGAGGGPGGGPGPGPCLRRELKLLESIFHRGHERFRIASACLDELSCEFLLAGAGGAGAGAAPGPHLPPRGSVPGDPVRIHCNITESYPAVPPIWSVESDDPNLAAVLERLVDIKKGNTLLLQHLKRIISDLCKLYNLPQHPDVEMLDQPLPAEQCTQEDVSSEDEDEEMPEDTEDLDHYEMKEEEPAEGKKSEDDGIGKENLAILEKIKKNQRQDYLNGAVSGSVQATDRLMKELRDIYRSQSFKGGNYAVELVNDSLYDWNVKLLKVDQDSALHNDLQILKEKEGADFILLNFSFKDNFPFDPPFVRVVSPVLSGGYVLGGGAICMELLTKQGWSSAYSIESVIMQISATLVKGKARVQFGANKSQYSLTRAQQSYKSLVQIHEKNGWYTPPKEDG
# UniProt O43156, sequence (O43156 whole entry, looked up): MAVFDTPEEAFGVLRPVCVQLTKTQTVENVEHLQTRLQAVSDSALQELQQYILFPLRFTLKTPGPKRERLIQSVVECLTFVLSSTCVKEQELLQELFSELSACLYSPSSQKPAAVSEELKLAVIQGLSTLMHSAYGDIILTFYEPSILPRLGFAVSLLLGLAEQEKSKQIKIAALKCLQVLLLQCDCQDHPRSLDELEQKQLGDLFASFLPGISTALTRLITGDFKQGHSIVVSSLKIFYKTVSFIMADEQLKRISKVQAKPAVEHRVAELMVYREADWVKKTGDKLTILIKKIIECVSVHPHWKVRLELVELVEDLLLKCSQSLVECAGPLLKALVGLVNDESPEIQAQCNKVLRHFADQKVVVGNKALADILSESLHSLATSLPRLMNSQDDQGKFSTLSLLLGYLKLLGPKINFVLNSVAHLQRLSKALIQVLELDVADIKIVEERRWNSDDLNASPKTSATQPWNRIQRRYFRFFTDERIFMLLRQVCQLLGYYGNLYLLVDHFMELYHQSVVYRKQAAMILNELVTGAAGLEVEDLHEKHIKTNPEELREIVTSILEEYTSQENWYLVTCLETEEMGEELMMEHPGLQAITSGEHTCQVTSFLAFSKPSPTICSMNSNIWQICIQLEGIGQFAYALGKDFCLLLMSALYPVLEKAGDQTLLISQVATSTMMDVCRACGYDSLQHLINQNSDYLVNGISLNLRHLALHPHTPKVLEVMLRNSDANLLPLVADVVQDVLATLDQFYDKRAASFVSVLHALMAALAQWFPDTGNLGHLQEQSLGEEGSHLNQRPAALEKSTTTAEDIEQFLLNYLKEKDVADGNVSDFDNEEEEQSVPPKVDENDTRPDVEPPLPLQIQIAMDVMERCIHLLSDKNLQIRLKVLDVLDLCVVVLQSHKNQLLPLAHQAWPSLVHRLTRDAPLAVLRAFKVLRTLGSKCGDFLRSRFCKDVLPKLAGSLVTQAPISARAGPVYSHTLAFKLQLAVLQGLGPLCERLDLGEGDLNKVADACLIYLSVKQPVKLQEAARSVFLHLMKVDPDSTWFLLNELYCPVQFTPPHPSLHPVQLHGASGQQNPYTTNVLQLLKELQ
# UniProt Q9NVA4, sequence (Q9NVA4 whole entry, looked up): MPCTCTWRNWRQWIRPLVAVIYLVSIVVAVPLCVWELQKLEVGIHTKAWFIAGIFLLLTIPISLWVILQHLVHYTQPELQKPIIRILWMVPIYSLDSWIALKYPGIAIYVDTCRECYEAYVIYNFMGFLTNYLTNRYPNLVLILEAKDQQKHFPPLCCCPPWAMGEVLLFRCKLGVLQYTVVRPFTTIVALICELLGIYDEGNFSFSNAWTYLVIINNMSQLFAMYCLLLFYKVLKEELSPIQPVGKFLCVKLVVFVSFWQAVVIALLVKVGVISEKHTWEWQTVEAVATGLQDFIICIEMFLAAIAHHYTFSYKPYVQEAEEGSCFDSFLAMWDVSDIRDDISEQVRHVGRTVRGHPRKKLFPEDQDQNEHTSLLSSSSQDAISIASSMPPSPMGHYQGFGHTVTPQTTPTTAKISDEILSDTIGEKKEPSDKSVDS
# UniProt Q9C037, sequence (Q9C037 whole entry, looked up): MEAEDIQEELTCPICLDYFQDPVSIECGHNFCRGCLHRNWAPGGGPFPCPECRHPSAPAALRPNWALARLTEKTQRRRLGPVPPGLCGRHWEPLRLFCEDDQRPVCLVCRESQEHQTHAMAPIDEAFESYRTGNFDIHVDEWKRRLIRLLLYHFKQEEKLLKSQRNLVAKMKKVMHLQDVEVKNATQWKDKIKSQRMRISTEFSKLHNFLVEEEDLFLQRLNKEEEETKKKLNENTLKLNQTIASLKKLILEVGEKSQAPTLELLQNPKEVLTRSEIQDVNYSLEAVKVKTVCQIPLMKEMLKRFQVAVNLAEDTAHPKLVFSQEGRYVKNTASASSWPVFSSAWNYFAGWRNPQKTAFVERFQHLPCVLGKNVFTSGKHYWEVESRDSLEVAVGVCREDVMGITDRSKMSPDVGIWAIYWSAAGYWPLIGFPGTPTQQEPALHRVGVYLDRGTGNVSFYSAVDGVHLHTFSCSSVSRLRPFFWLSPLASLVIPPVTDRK
# UniProt Q16763, sequence (Q16763 whole entry, looked up): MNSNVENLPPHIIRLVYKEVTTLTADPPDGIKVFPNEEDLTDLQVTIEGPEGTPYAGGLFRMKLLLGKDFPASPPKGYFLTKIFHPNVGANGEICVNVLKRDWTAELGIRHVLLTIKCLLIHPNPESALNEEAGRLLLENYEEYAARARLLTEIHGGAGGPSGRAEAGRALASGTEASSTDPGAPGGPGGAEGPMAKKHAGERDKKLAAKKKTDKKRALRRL
# UniProt P61960, sequence (P61960 whole entry, looked up): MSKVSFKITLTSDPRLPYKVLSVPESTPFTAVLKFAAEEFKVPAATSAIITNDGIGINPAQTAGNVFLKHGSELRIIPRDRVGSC
# UniProt Q9NX01, sequence (Q9NX01 whole entry, looked up): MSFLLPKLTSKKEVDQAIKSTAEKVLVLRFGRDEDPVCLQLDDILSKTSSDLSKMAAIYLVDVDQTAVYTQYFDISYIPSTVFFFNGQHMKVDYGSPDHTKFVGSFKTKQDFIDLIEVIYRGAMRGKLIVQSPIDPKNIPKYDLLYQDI
# UniProt P51668, sequence (P51668 whole entry, looked up): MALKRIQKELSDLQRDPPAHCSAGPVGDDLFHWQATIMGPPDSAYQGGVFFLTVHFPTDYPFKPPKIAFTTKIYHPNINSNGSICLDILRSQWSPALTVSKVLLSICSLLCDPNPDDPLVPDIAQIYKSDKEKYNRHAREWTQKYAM
row,Target,log2 fold change
1,TRIM44 (UniProt Q96DX7),0.065 (inactive)
2,TRIM23 (UniProt P36406),0.028 (inactive)
3,VPS28 (UniProt Q9UK41),0.046 (inactive)
4,UBE2D1 (UniProt P51668),0.085 (inactive)
5,TMEM268 isoform 3 (UniProt Q5VZI3),0.109 (inactive)
6,WASHC2A (UniProt Q641Q2),0.004 (inactive)
7,TMEM179B (UniProt Q7Z7N9),-0.025 (inactive)
8,UBE4B isoform 4 (UniProt O95155),0.032 (inactive)
9,TRAPPC6B (UniProt Q86SZ2),0.045 (inactive)
10,TMEM9B (UniProt Q9NQ34),0.009 (inactive)
11,TSPAN13 (UniProt O95857),0.226 (inactive)
12,TMEM8A (UniProt Q9HCN3),-0.001 (inactive)
13,WEE1 (UniProt P30291),0.394 (inactive)
14,UNC119B (UniProt A6NIH7),0.14 (inactive)
15,TRIM4 (UniProt Q9C037),0.033 (inactive)
16,UBIAD1 (UniProt Q9Y5Z9),-0.144 (inactive)
17,USP48 isoform 8 (UniProt Q86UV5),-0.021 (inactive)
18,TMEM164 (UniProt Q5U3C3),-0.067 (inactive)

row,Target,log2 fold change
1,UFM1 isoform 2 (UniProt P61960),-0.015 (inactive)
2,TUT4 (UniProt Q5TAX3),-0.01 (inactive)
3,UBAP2L (UniProt F8W726),-0.032 (inactive)
4,TMEM41A (UniProt Q96HV5),0.062 (inactive)
5,TMEM184C (UniProt Q9NVA4),0.01 (inactive)
6,XIAP (UniProt P98170),0.095 (inactive)
7,TMEM106B (UniProt Q9NUM4),0.023 (inactive)
8,TXNL4B (UniProt Q9NX01),0.17 (inactive)
9,UBE2S (UniProt Q16763),0.002 (inactive)
10,VKORC1 (UniProt Q9BQB6),0.035 (inactive)
11,TMEM161A (UniProt Q9NX61),0.027 (inactive)
12,VWA3B isoform 6 (UniProt Q502W6),0.014 (inactive)
13,VPS37A (UniProt Q8NEZ2),-0.038 (inactive)
14,TTI1 (UniProt O43156),0.095 (inactive)
15,UBE2Q1 (UniProt Q7Z7E8),0.006 (inactive)
16,TRABD (UniProt Q9H4I3),-0.032 (inactive)
17,UBXN10 (UniProt Q96LJ8),0.067 (inactive)
